Out of some 69,000 compounds screened, about 8,600 (12%) showed an effect of 50% or more. Many of the other results were omitted from the sample, so strong results are more common in it than they were.

In this assay the test system is Plasmodium berghei. As to the kind of experiment: Screen against P. berghei liver stage (PbLuc), transformed with Luciferase, at 10uM. It counts as functional, HepG2. The following applies: tested at 10 uM.
For `Cc1noc(C)c1CN1CCN(CC2CC2)c2ncccc2C1`, the INHIBITION is reported as 47.2%. For `COC(=O)Cn1c(=O)[nH]c2cn(-c3cccc(Cl)c3)c(=O)n21`, the INHIBITION was determined as 33.7%. In the case of `Cc1nccn1C1CCCN(C(=O)c2ccc3c(c2)OCCCO3)C1` (centres undefined), the INHIBITION is on record as 47%. To `O=C(c1cscn1)N1CCC2(CN(Cc3ccoc3)C2)C1` belongs 34.4%.

Regarding `COc1ccc(N2CCN(CC(O)c3cc(C)ccc3C)CC2)cc1` (centres undefined), the INHIBITION came to 69.8%. For `O=C(c1ccco1)N1CC[C@@H](N2CCOCC2)[C@@H]1Cc1ccncc1` the value was 24.1%. Consider `CC(C)(N)C(=O)N1CCCC1c1cncc(Oc2ccc(F)cc2)n1` (centres undefined), for which the INHIBITION was 31.1%.

For the molecule `CC(C)Cc1noc(CN2CCN(CCOc3ccc(Cl)cc3)CC2)n1`, the INHIBITION stood at 79.9%. For the molecule `CCC(CC)CN1CCC(n2cc(C3CCCC3)nn2)CC1`, the INHIBITION was found to be 60.4%. Consider `CCc1nc(CN2CCCN(C(=O)c3ccccc3)CC2)cs1`, for which the INHIBITION is given as -155%. Take `Cc1cnn(C2CCCN(C(=O)c3cn(-c4ccccc4)nc3C)C2)c1` (centres undefined): the INHIBITION is -42.3%. As for `CCOCc1ccccc1NC(=O)NC1CCN(CC(F)(F)F)C1` (centres undefined), the INHIBITION is reported as 38.3%. On to `COc1cccc(CC(=O)NC(C)c2nc3cccnc3n2C(C)C)c1` (centres undefined), for which the INHIBITION is given as -17.7%. Consider `N#Cc1ccc(F)c(CN2CCc3sccc3C2)c1`, for which the INHIBITION is listed as 41.6%. In the case of `CC(C)C1SCC(=O)Nc2c1cnn2-c1ccc(Cl)cc1` (centres undefined), the INHIBITION worked out at 78%.

For `CC(=O)N1CCC(C)(c2cc[nH]n2)CC1`, the INHIBITION came out at 35%. For `Cc1noc(C2(C)CCCN(C(=O)C(C)C)C2)n1` (centres undefined), the INHIBITION is 12.8%.

On to `CNc1cc(C2CCCN(C(=O)c3ccc(=O)[nH]n3)C2)ccn1` (centres undefined), for which the INHIBITION is recorded as 15.5%. Consider `CCNC(c1ccc(Br)cc1)c1cccnc1` (centres undefined), for which the INHIBITION was 3.15%.

Regarding `CC(=O)N(Cc1noc(C)n1)C1CCN(Cc2cccc(C#N)c2)C1` (centres undefined), the INHIBITION is on record as -18%.

For the molecule `CN(Cc1nc(C2CC2)no1)C(=O)C1COc2ccccc2C1` (centres undefined), the INHIBITION was -9.08%. For `Cn1cc(-c2ncc(C(=O)NCCCn3ccccc3=O)s2)cn1`, the INHIBITION was 44.9%. Turning to `Cc1ccc(OCC2CCCN(CC3CCOCC3)C2)cc1` (centres undefined), the INHIBITION was determined as 51.1%.

Take `c1ccc(-c2nnn3c2COC(CNCc2ccccn2)C3)cc1` (centres undefined): the INHIBITION is reported as 51.2%. As for `CC(C)n1c(=O)c2sccc2n(CC(=O)Nc2cccc(Cl)c2)c1=O`, the INHIBITION stood at 19.3%. Take `CN1CCC(c2nccnc2Nc2cnccn2)CC1`: the INHIBITION is on record as 9.98%.

Turning to `c1cc(N2CCC(CN3CCOCC3)CC2)c2sccc2n1`, the INHIBITION came out at 73.8%.

Take `O=C(C[S+]([O-])Cc1cccc(Cl)c1)NC1CCCC1` (centres undefined): the INHIBITION came to 15.2%. For `CCOc1cc(C(=O)N2CCN(C)CC2)cc2occc12` the value was 44.1%. As for `CN(Cc1ccco1)C(=O)C1CCCc2ccccc21` (centres undefined), the INHIBITION is 50.5%. Turning to `COc1cccc(-c2noc(-c3ccc(NCCCO)nc3)n2)c1OC`, the INHIBITION came out at 43.9%. For the molecule `Cc1ccc(N2CC[C@H]3O[C@@H](C(=O)NCc4ccco4)CC[C@H]32)nn1`, the INHIBITION is given as 21.6%. In the case of `Fc1ccc(NCc2ncc[nH]2)cc1Br`, the INHIBITION turned out to be 58.1%. For `Cc1cc(C(=O)Nc2nc3c(s2)CN(S(=O)(=O)C2CC2)CC3)c(C)o1` the value was -59.6%.

As for `CC(C)NC(=O)N1CCCn2cnc(CN3CCCC3=O)c2C1`, the INHIBITION came to -12.2%.

On to `CC(=O)N1CCC(NC(=O)CN2CCCc3c(C)ccc(F)c32)CC1`, for which the INHIBITION is reported as -7.13%. For `CSC(C)(C)CNC(=O)NCc1cccc(-n2ccnc2)c1`, the INHIBITION came out at 17.2%.

With `CCCc1noc(CN2CCN(c3nccs3)CC2)n1`, the INHIBITION came out at -4.16%. Take `CC(C)n1ccnc1CN1CCCN(C(=O)CC2CCCO2)CC1` (centres undefined): the INHIBITION turned out to be -32%. For `CCCC1C=CCN1C(=O)c1cc(COc2ccccc2)[nH]n1` (centres undefined), the INHIBITION is given as -1.49%.

Turning to `C=Cn1ncc(CN2C[C@@H]3CCCN3C[C@@H]2CCSC)c1C`, the INHIBITION is reported as 30.8%.

`CCc1nnc2n1CCN(C(=O)c1cc3ccccc3[nH]1)C2`: the INHIBITION came out at 18.2%. For `Cn1nccc1-c1nnn2c1COC(CNCc1nccs1)C2` (centres undefined) the value was 38.3%; for `CCC(C)Sc1nncn1-c1ccc(OC)nc1` (centres undefined), -30.5%; for `CCc1ncc2c(n1)CN(C(=O)c1c(C)[nH]c3c1C(=O)CCC3)C2`, 61%. Consider `COc1ccc2c(c1)CCCN2Cc1nc(C)c(C)o1`, for which the INHIBITION is 19.8%. Regarding `CN1CC(=O)N(c2ccccc2)CC12CCN(C(=O)c1cccs1)C2` (centres undefined), the INHIBITION is 17.1%. On to `c1ccc(OCC2CC2)c(CNC2CCc3ncnn3C2)c1` (centres undefined), for which the INHIBITION is reported as 8.383%.

Consider `Cc1cccc(Cn2cc(C)c(N)n2)c1`, for which the INHIBITION was 2.6%. For `CC1=C(C#N)C(=O)NC(=O)/C1=C\c1c(C)[nH]n(-c2ccccc2)c1=O` the value was -25.6%. `CCN(Cc1ccncc1)C(=O)c1cc(C)c(C)c(S(N)(=O)=O)c1`: the INHIBITION was 52.8%.

Turning to `Cn1cc(CN2CCCC3(CCN3S(C)(=O)=O)C2)cn1` (centres undefined), the INHIBITION was 28.7%. `Cc1nn(C)c(C)c1CN(C)CC1(O)CCCN(C)C1` (centres undefined): the INHIBITION amounted to 5.18%.

With `COCc1ccc(C(=O)N2CC[C@@](O)(COC)C(C)(C)C2)o1`, the INHIBITION is -26.2%.

These data come from ChEMBL document CHEMBL4513216, “Probing the Open Global Health Chemical Diversity Library for Multistage-Active Starting Points for Next-Generation Antimalarials” (ACS Infect Dis, 2020).
